Source: PubChem
This is one part of a sample in which hits are shown more often than they occur.
NSD2 inh: NSD2 (human) methyltransferase inhibition. AID 624260. inhibition, % at 12.5 µM. NSD2-SET H3K36me1 DELFIA fluorescence, biochemical. 0.07% of 44,000 active. O96028; in the data active = inhibition above about 54%, passing the limit was not always enough;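 note: inhibitors reduce the monomethyl H3K36 fluorescence signal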
Hits are given with their value.

How did C[C@@H]1CN([C@H](C)CO)C(=O)c2cc(C3=CCCCC3)cnc2O[C@@H]1CN(C)C(=O)CN1CCOCC1 do in these assays?
NSD2 inh: inactive

What do the screens show for `COCC#Cc1cnc2c(c1)C(=O)N([C@@H](C)CO)C[C@H](C)[C@@H](CN(C)Cc1ccc(F)cc1)O2`?
NSD2 inh: inactive

How did C[C@@H]1CN([C@H](C)CO)C(=O)c2cc(C3=CCCCC3)cnc2O[C@@H]1CN(C)C(=O)c1ccncc1 do in these assays?
NSD2 inh: inactive

How did C[C@@H]1CN([C@H](C)CO)C(=O)c2cccc(NC(=O)c3ccc(-c4nccs4)cc3)c2O[C@H]1CN(C)C(=O)NC1CCCCC1 do in these assays?
NSD2 inh: inactive

What do the screens show for `COc1ccc(S(=O)(=O)N(C)C[C@H]2Oc3ccc(NS(=O)(=O)c4ccc(F)cc4)cc3CC(=O)N([C@@H](C)CO)C[C@@H]2C)cc1`?
NSD2 inh: inactive

Results for Cc1ccc(S(=O)(=O)Nc2cccc3c2O[C@H](CN(C)C)[C@H](C)CN([C@H](C)CO)C3=O)cc1 ?
NSD2 inh: inactive

Results for C[C@@H]1CN([C@@H](C)CO)C(=O)c2cc(N(C)C)ccc2O[C@@H](C)CCCCO[C@@H]1CN(C)C(=O)CCCN(C)C ?
NSD2 inh: inactive

How did C/C=C/c1cnc2c(c1)C(=O)N([C@@H](C)CO)C[C@H](C)[C@H](CN(C)S(=O)(=O)c1ccc(OC)cc1)O2 do in these assays?
NSD2 inh: inactive

Results for O=C(O)CCCC[C@@H]1SC[C@@H]2NC(=O)N[C@@H]21 ?
NSD2 inh: 105

How did COC(=O)C1=COC(OC2OC(CO)C(O)C(O)C2O)C2C1C=CC2(O)CO (centres undefined) do in these assays?
NSD2 inh: 60

What do the screens show for `O=C(C[C@H]1C[C@H]2c3cc(NC(=O)Nc4ccccc4F)ccc3O[C@H]2[C@H](CO)O1)NCc1cc(F)ccc1F`?
NSD2 inh: inactive

Results for C[C@@H]1CN([C@@H](C)CO)C(=O)c2cccc(NS(=O)(=O)c3cn(C)cn3)c2O[C@@H]1CN(C)S(C)(=O)=O ?
NSD2 inh: inactive

Results for COc1ccc(NC(=O)Nc2ccc3c(c2)C(=O)N([C@H](C)CO)C[C@H](C)[C@H](CN(C)Cc2ccc(C(=O)Nc4ccccc4N)cc2)OCCCC[C@@H](C)O3)cc1 ?
NSD2 inh: inactive

What do the screens show for `CCN(CC)CCOc1ccc(/C(=C(\Cl)c2ccccc2)c2ccccc2)cc1`?
NSD2 inh: inactive

How did C[C@@H]1CN([C@@H](C)CO)C(=O)c2cc(NC(=O)CCN3CCOCC3)ccc2O[C@H]1CN(C)Cc1ccc(C(F)(F)F)cc1 do in these assays?
NSD2 inh: inactive

Results for CN(C)CCOC(=O)COc1ccc(Cl)cc1 ?
NSD2 inh: inactive

Results for C[C@H]1CN([C@@H](C)CO)C(=O)c2cccc(NC(=O)NC3CCCCC3)c2O[C@@H]1CN(C)Cc1ccc(Cl)c(Cl)c1 ?
NSD2 inh: inactive

How did C[C@H]1CN([C@@H](C)CO)C(=O)c2cc(NS(=O)(=O)c3cccs3)ccc2O[C@H]1CN(C)S(C)(=O)=O do in these assays?
NSD2 inh: inactive

What do the screens show for `C[C@H](CO)N1C[C@H](C)[C@H](CN(C)C(=O)Nc2ccccc2)OCCCC[C@H](C)Oc2ccc(NC(=O)Nc3ccc4c(c3)OCO4)cc2C1=O`?
NSD2 inh: inactive

What do the screens show for `COC(=O)C1=COC(O[C@@H]2O[C@H](CO)[C@@H](O)[C@H](O)[C@H]2O)[C@H]2[C@@H]1[C@H](OC(=O)CCc1ccc(O)cc1)C[C@]2(C)O` (some centres undefined)?
NSD2 inh: inactive

How did CC/C(=C(/c1ccccc1)c1ccc(OCCN(C)C)cc1)c1ccccc1 do in these assays?
NSD2 inh: 58

Results for C[C@@H]1CN([C@H](C)CO)C(=O)c2cc(NS(=O)(=O)c3cn(C)cn3)ccc2O[C@@H]1CN(C)C(=O)Nc1cccc2ccccc12 ?
NSD2 inh: inactive

What do the screens show for `Cc1ccc(S(=O)(=O)N(C)C[C@H]2OCCCC[C@@H](C)Oc3ccc(NC(=O)Nc4c(C)noc4C)cc3C(=O)N([C@H](C)CO)C[C@H]2C)cc1`?
NSD2 inh: inactive

How did C[C@@H]1CN([C@H](C)CO)C(=O)c2ccccc2-c2ccccc2CO[C@@H]1CN(C)S(=O)(=O)c1cccs1 do in these assays?
NSD2 inh: inactive

How did C[C@H]1CN([C@@H](C)CO)C(=O)c2cc(Br)cnc2O[C@H]1CN(C)C(=O)Nc1ccccc1 do in these assays?
NSD2 inh: inactive

What do the screens show for `O=C(O)CCCCCCC(=O)N/N=C/CCC1CCCCC1`?
NSD2 inh: inactive

Results for CC(C)NC(=O)N(C)C[C@H]1Oc2ccc(NC(=O)NC3CCCCC3)cc2C(=O)N([C@@H](C)CO)C[C@H]1C ?
NSD2 inh: inactive

Results for O=c1c(O[C@@H]2O[C@H](CO)[C@@H](O)[C@H](O)[C@H]2O)c(-c2ccc(O)cc2)oc2cc(O)cc(O)c12 ?
NSD2 inh: inactive

What do the screens show for `O=c1c(O[C@@H]2O[C@H](CO)[C@@H](O)[C@H](O)[C@H]2O)c(-c2ccc(O)c(O)c2)oc2cc(O)cc(O)c12`?
NSD2 inh: inactive

How did COC(=O)C1=CO[C@@H](O[C@@H]2O[C@H](CO)[C@@H](O)[C@H](O)[C@H]2O)[C@H]2[C@@H]1[C@H](OC(C)=O)C[C@]2(C)O do in these assays?
NSD2 inh: inactive

How did C/C=C1/[C@H](O[C@@H]2O[C@H](CO)[C@@H](O)[C@H](O)[C@H]2O)OC=C(C(=O)OC)[C@H]1CC(=O)OCC(C)[C@@H]1C[C@H]2OC(=O)C3=CO[C@@H](O[C@@H]4O[C@H](CO)[C@@H](O)[C@H](O)[C@H]4O)/C(=C/C)[C@@H]3CC(=O)OC[C@@H]1[C@H]2C (some centres undefined) do in these assays?
NSD2 inh: inactive

How did COCC(=O)N(C)C[C@@H]1Oc2ncc(C#CC(C)(C)O)cc2C(=O)N([C@@H](C)CO)C[C@@H]1C do in these assays?
NSD2 inh: inactive

How did COc1ccc(NC(=O)Nc2ccc3c(c2)CC(=O)N([C@H](C)CO)C[C@@H](C)[C@@H](CN(C)C(=O)Nc2c(C)noc2C)O3)cc1 do in these assays?
NSD2 inh: inactive

How did O=c1c(O[C@@H]2O[C@H](CO)[C@H](O)[C@H](O)[C@H]2O)c(-c2cc(O)c(O)c(O)c2)oc2cc(O)cc(O)c12 do in these assays?
NSD2 inh: 85

Results for C[C@@H]1CN([C@H](C)CO)S(=O)(=O)c2ccc(-c3cccnc3)cc2O[C@H]1CN(C)CC1CC1 ?
NSD2 inh: inactive

How did COc1ccc(S(=O)(=O)N(C)C[C@H]2Oc3ccc(NS(=O)(=O)c4ccccc4)cc3CC(=O)N([C@H](C)CO)C[C@H]2C)cc1 do in these assays?
NSD2 inh: inactive

Results for C[C@H]1CN([C@@H](C)CO)S(=O)(=O)c2ccc(-c3ccccc3)cc2O[C@H]1CN(C)S(=O)(=O)c1ccccc1F ?
NSD2 inh: inactive

Results for O=C(C[C@@H]1C[C@H]2c3cc(NC(=O)C4CCOCC4)ccc3O[C@H]2[C@H](CO)O1)NCCN1CCCCC1 ?
NSD2 inh: inactive

Results for CNC[C@H]1Oc2c(NC(=O)c3cnccn3)cccc2C(=O)N([C@@H](C)CO)C[C@@H]1C ?
NSD2 inh: inactive
